Hits are enriched below; roughly 0.61% of the tested compounds scored in any of these assays.
BioA inh = blocks M. tuberculosis BioA enzyme activity; purified M. tuberculosis BioA enzyme, plate reader; inhibition, % at 9.99 µM; 360,000 compounds, 0.096% hits; AID 602481; in the data active means inhibition above about 40%
FadD28 FP inh = inhibitors of Mycobacterium tuberculosis FadD28 bisubstrate binding; 360,000 compounds, 0.22% hits; inhibition, % at 12.5 µM; FadD28 bisubstrate probe binding, fluorescence polarization; in the data active means inhibition above about 8.5%, passing the limit was not always enough
TcdB GH inh = inhibitors of Clostridioides difficile toxin B glycohydrolase; AID 652162; 350,000 compounds, 0.24% hits; inhibition, % at 9.99 µM; TcdB glycohydrolase enzymatic assay, plate reader; in the data active means inhibition above about 10%
Yp Topo-I inh = blocks Yersinia pestis topoisomerase I activity; activity, % at 10 µM; 360,000 compounds, 0.064% hits; Y. pestis Topo-I cleavage product accumulation, plate reader; in the data active means activity above about 50%, passing the limit was not always enough
Vc quorum ag-1 = quorum light induction in luxS cqsA deficient V. cholerae | V. cholerae BH1578 lux reporter, luminescence, 6 h | activation, % at 18.7 µM | 350,000 compounds, 0.16% hits | AID 588436; in the data active means activation mostly above about 9.7%, no sharp cut-off
Vc quorum ag-2 = induces V. cholerae light production without autoinducers | shares compounds with Vc quorum ag-1 | V. cholerae BH1578 lux reporter, luminescence, 6 h | activation, % at 50 µM | 620 tested, under 10 active | AID 602243; call rule not given here
A number is an active result; 0 = inactive; - = not tested or not shown.

SMILES | BioA inh | FadD28 FP inh | TcdB GH inh | Yp Topo-I inh | Vc quorum ag-1 | Vc quorum ag-2
CCOc1ccc(NC(=O)C2C(c3ccccc3)C2(Cl)Cl)cc1 (stereo not given) | 0 | 0 | 0 | 0 | 0 | -
Cc1ccc(OCCNC(=O)c2cc(-n3cnnc3)ccc2Cl)cc1C | 0 | 0 | - | 0 | 0 | -
Cc1ccc(C2=NC(=O)/C(=C/c3cc(O)c(O)c(Br)c3)S2)cc1 | 0 | 8.2 | 0 | 0 | 0 | -
C/C=C/c1cnc2c(c1)C(=O)N([C@@H](C)CO)C[C@H](C)[C@H](CN(C)Cc1ccccc1)O2 | 0 | - | 0 | - | - | -
O=C(C[C@H]1CC[C@@H]2[C@H](COC[C@@H](O)CN2C(=O)c2ccccn2)O1)NC1CCC1 | 0 | - | 15 | - | - | -
C[C@@H]1CN([C@H](C)CO)C(=O)c2cc(NC(=O)NC3CCCCC3)ccc2O[C@@H](C)CCCCO[C@@H]1CN(C)Cc1ccc(C(F)(F)F)cc1 | 0 | - | 0 | - | - | -
O=C(Nc1ccc(Cl)cc1)Nc1ccccc1C(=O)O | 0 | 0 | 0 | 0 | 0 | -
O=C(C[C@@H]1CC[C@@H](NC(=O)Nc2cc(F)ccc2F)[C@H](CO)O1)NCc1ccccn1 | 0 | - | 0 | - | - | -
O=C(NC1CCCc2c1cnn2-c1cc(F)cc(F)c1)c1cc[n+]([O-])cc1 (stereo not given) | 0 | 0 | 0 | 0 | 0 | -
COCC(=O)Nc1ccc2c(c1)C(=O)N(C)C[C@@H](OC)[C@@H](C)CN[C@@H](C)CO2 | 0 | - | - | - | - | -
Cc1c(NC(=O)c2ccc(S(=O)(=O)N(C)C)cc2)cccc1-n1cnnn1 | 0 | - | 0 | 0 | 0 | -
O=C(c1ccc(Br)o1)N1CCN(Cc2ccc3c(c2)OCO3)CC1 | 0 | 0 | - | 0 | 0 | -
COc1cccc2c1-c1c(O)cccc1C2=O | 0 | 0 | 0 | 0 | 0 | -
C[C@@H]1CN([C@@H](C)CO)C(=O)c2cc(NS(=O)(=O)c3cn(C)cn3)ccc2O[C@@H]1CN(C)Cc1ccc(C(=O)O)cc1 | 0 | - | 0 | - | - | -
CC(OC(=O)Cn1cnc2c1c(=O)n(C)c(=O)n2C)C(=O)c1ccccc1 (stereo not given) | 0 | 0 | 0 | 0 | 0 | 0
O=C(NC[C@H]1CC[C@H]2[C@H](CN2C(=O)C2CC2)O1)c1cnccn1 | - | - | 0 | - | - | -
COc1cccc(-n2c(SCC(=O)N3CCOCC3)nnc2-c2c[nH]c3ccccc23)c1 | 0 | 0 | 11 | 0 | 0 | -
Cn1c(CNc2cccc(Cl)c2)nnc1SCC(=O)OC1CCCCC1 | 0 | 0 | - | 0 | 16.7 | 0
COc1ccc(/C=C/C(=O)c2ccc([N+](=O)[O-])o2)cc1OC | - | - | 0 | - | - | -
Cc1ccc(S(=O)(=O)NCCC(=O)OCC(=O)N(Cc2ccccc2)C(C)(C)C)cc1C | 0 | 0 | 0 | 0 | 0 | 0
CCOc1ccc(NC(=O)C2C(C(=O)O)C3(Cl)C(Cl)=C(Cl)C2(Cl)C3(Cl)Cl)cc1 (stereo not given) | - | 21 | 0 | 0 | 0 | -
CO[C@H]1CN(C)C(=O)c2ccc(NC(C)=O)cc2OC[C@@H](C)N(Cc2cccc(F)c2)C[C@H]1C | 0 | - | 0 | - | - | -
C[C@H]1CN([C@@H](C)CO)S(=O)(=O)c2ccc(-c3ccncc3)cc2O[C@@H]1CN(C)Cc1ccc(Oc2ccccc2)cc1 | 0 | - | 20.1 | - | - | -
O=C(C[C@@H]1CC[C@H]2[C@@H](COC[C@H](O)CN2Cc2nccs2)O1)NCc1ccccc1Cl | 0 | - | 0 | - | - | -
Cn1cnnc1SCC(=O)NC1CCCCC1 | 0 | 0 | 15.0 | 0 | 0 | -
SMILES | BioA inh | FadD28 FP inh | TcdB GH inh | Yp Topo-I inh | Vc quorum ag-1 | Vc quorum ag-2
Cc1ccc(OCCNC(=O)c2ccc(C)o2)cc1 | 0 | 0 | 0 | 0 | 59.0 | 0
COc1cc(/C=C2\S/C(=N/S(=O)(=O)Cc3ccccc3)NC2=O)c([N+](=O)[O-])cc1OC | 0 | 0 | 0 | 0 | 0 | -
CC1(C)CC(=O)C2=C(C1)c1c(ccc3ccccc13)NC2c1ccc(C(=O)O)cc1 (stereo not given) | 0 | 0 | 0 | 0 | 0 | -
Cc1ccc(S(=O)(=O)Nc2ccc3c(c2)C(=O)N([C@H](C)CO)C[C@H](C)[C@H](CN(C)S(=O)(=O)c2cccs2)OCCCC[C@H](C)O3)cc1 | 0 | - | 0 | - | - | -
Cc1ccc(NC(=O)N2CCCC2C(=O)NCc2ccc3c(c2)OCO3)cc1 (stereo not given) | 0 | 0 | 0 | 0 | 0 | -
CC(C)NC(=O)N(C)C[C@H]1OCCCC[C@@H](C)Oc2ccc(NS(=O)(=O)c3ccc(F)cc3)cc2C(=O)N([C@H](C)CO)C[C@H]1C | 0 | - | 0 | - | - | -
COc1cc(/C=C2\SC(c3ccc(C)cc3)=NC2=O)cc(OC)c1O | - | 0 | 0 | 0 | 0 | -
C[C@@H]1CN([C@@H](C)CO)S(=O)(=O)c2ccc(C#CCC3CCCC3)cc2O[C@H]1CN(C)C | 0 | - | 0 | - | - | -
COc1ccc(C(=O)N/N=C(\C)c2ccc3c(c2)C2C=CCC2C(c2ccccc2)N3)cc1 (stereo not given) | - | 0 | - | 0 | 0 | -
O=C(NC[C@@H]1CC[C@H]2[C@H](CN2Cc2ccccc2F)O1)C1CC1 | - | - | 0 | - | - | -
C[C@H](CO)N1C[C@H](C)[C@@H](CN(C)Cc2cccnc2)Oc2ncc(C#Cc3cccnc3)cc2C1=O | 0 | - | 0 | - | - | -
CCNC(=O)C[C@H]1CC[C@@H]2[C@H](COC[C@@H](O)CN2C(=O)c2ccccn2)O1 | 0 | - | - | - | - | -
Cc1cc(Cl)ccc1OCC(=O)OCC(=O)NC1CCS(=O)(=O)C1 (stereo not given) | 0 | 0 | 0 | 0 | 0 | 0
O=C(NCCN1CCOCC1)c1ccc2c(c1)N(Cc1ccccc1F)C(=O)c1ccccc1S2 | 0 | 0 | 0 | 0 | 0 | -
Cc1ccc(NC(=S)NCCc2c[nH]c3ccccc23)cc1 | 0 | 0 | - | 0 | 16.7 | 0
COc1ccc(Cl)cc1C(=O)NN=C1CCCC1 | - | 0 | 0 | 0 | 0 | -
O=C(NCc1ccco1)c1cc2n(n1)C(C(F)(F)F)CC(c1ccc(Cl)c(Cl)c1)N2 (stereo not given) | 0 | 0 | - | 0 | 0 | 0
C[C@@H]1CN([C@@H](C)CO)C(=O)Cc2cc(NC(=O)c3ccncc3)ccc2O[C@H]1CN(C)S(=O)(=O)c1ccc(Cl)cc1 | 0 | - | 0 | - | - | -
COc1ccc(C2CC(=O)c3cnc(NC(=O)c4ccco4)nc3C2)cc1 (stereo not given) | 0 | 0 | 0 | 0 | 0 | -
COc1ccc(NS(=O)(=O)c2ccc(S(=O)(=O)N3CCOCC3)cc2)cc1 | 0 | 0 | 0 | 0 | 0 | -
O=C(O)c1ccccc1-c1ccc(C=c2sc3nc4cc(Br)cnc4n3c2=O)o1 | 0 | 13 | 0 | 0 | 0 | -
COc1cccc(-c2ccc([C@H]3[C@@H](CO)N4C(=O)CNC[C@@H]34)cc2)c1 | - | - | 0 | - | - | -
O=C(COC(=O)COc1ccc(Cl)cc1)NC1CCS(=O)(=O)C1 (stereo not given) | 0 | 0 | 0 | 0 | 0 | -
O=C1C2Sc3[nH]c(=O)sc3C(c3ccccc3)C2C(=O)N1c1ccc(Cl)cc1 (stereo not given) | 0 | 0 | - | 0 | 0 | -
C=CCn1c(NCc2ccccc2)nc2ccccc21 | 0 | 0 | - | 0 | 16.7 | 0
SMILES | BioA inh | FadD28 FP inh | TcdB GH inh | Yp Topo-I inh | Vc quorum ag-1 | Vc quorum ag-2
Cn1nc(-c2ccc(OCC(=O)NCC3CCCO3)cc2)c2ccccc2c1=O (stereo not given) | 0 | 0 | - | 0 | 0 | 0
O=C(c1cc2cc(Cl)ccc2oc1=O)N1CCCC1 | 0 | 0 | - | 0 | 0 | 0
C=CCOc1c(OC)cc(/C=N/Nc2cccc(C(=O)O)c2)c(Br)c1Br | 0 | 16 | 0 | 0 | 0 | -
CCc1ccc(NC(=O)C(CC)Sc2nc3ccsc3c(=O)n2CCC(=O)O)cc1 (stereo not given) | 0 | 0 | 0 | 0 | 0 | -
CC(C)(C)N(Cc1ccccc1)C(=O)COC(=O)CNS(=O)(=O)c1ccc2ccccc2c1 | 0 | 0 | 0 | 0 | 0 | -
CCCCN(Cc1nc2ccccc2c(=O)[nH]1)C(=O)CN1C(=O)NC2(CCCCC2)C1=O | 0 | 0 | 0 | 0 | 109.9 | 0
CCCCn1nnnc1NCc1ccc(N2CCCC2)cc1 | 0 | 0 | - | 0 | 828.8 | 0

Screens as filed in PubChem BioAssay.
